# Compound activity (PubChem)
# In the library only some 11% were active in any assay of this set; here they are far more common.
# PI5P4K alpha inh: inhibitors of human PI5P4K alpha. P48426. PI5P4Kalpha enzyme, ADP-Glo luminescence, 60 min; stronger effect = lower value. max response, %. actives 1.2% (n = 330,000). AID 652105; active means max response of -50% or lower; inconclusive means between -30% and -50%; inactive means -30% or higher; further: value at the top dose of about 77 µM; on the % scale 0 is the no-effect control and ±100 the full control effect
#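 qHTS, 1536-well: enzyme/substrate mix, compound by pin tool, 5 microM ATP final; RT 60 min; ADP-Glo reagents 1 (45 min) then 2 (30 min); luminescence.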
# HP1b chromo inh: blocks HP1-beta chromodomain binding to methylated histone tails. AlphaScreen HP1-beta / biotin-H3K9me3 peptide binding. Potency, µM (series often up to 114 µM), for inactives: at the top dose activity change, negative = inhibition, usual class: inhibitors. actives 0.56% (n = 390,000). AID 540317; further: potency means the concentration at half of the fitted maximal effect; nearly all actives have a fitted effect of over 70% in size
# Target sequence (P83916 whole entry, looked up): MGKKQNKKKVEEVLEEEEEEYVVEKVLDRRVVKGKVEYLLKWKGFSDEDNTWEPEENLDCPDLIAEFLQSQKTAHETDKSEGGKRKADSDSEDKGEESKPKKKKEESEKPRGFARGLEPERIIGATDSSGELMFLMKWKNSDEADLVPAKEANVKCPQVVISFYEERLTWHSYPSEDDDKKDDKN
#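 AlphaScreen: HP1-beta (50 nM) preformed 30 min with biotin-H3(1-18)K9me3 peptide (50 nM) in PBS pH 7.4, 0.01% Tween-20. Compound added for 30 min at RT, then streptavidin donor/nickel chelate acceptor beads (10 ug/mL) for 30 min.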
# G9a inh: inhibitors of human histone lysine methyltransferase G9a. G9a H3K9 monomethylation, AlphaScreen, 2 h. actives 8.8% (n = 350,000). Q96KQ7. AID 504332. Potency, µM (titrated, usually from 102 µM), without a hit: top-dose activity, negative = inhibition, actives largely listed as inhibitors; further: potency means the concentration at half of the fitted maximal effect; on the % scale 0 is the no-effect control and ±100 the full control effect; nearly all actives have a fitted effect of over 75% in size
# Target sequence (Q96KQ7 913-1193 limits assumed): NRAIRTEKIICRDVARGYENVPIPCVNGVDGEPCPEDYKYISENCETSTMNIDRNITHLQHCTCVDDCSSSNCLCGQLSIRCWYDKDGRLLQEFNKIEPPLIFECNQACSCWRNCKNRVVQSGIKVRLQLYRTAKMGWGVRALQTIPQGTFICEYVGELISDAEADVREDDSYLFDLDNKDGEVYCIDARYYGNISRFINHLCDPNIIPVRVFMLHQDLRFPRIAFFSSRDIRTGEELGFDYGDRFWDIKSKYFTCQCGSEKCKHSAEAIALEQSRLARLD
#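 Quantitative HTS format: methyltransferase activity on a biotin-tagged H3K9 peptide is measured by AlphaScreen, using a rabbit anti-monomethyl-H3K9 antibody with streptavidin donor and anti-IgG acceptor beads. Final levels are 20 nM enzyme, 500 nM peptide, 20 uM SAM; 2 h RT.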
# JMJD2A Tudor inh: JMJD2A Tudor domain (human) inhibition | O75164 | AlphaScreen JMJD2A-Tudor / H3K4me3 peptide binding | Potency, µM (top dose mostly 114 µM), for inactives: at the top dose activity change, negative = inhibition, actives largely listed as inhibitors | actives 4.4% (n = 390,000) | AID 504339; further: potency means the concentration at half of the fitted maximal effect; on the % scale 0 is the no-effect control and ±100 the full control effect; nearly all actives have a fitted effect of over 50% in size
# L3MBTL1 block: inhibitors of human L3MBTL1. Q9Y468. AlphaScreen L3MBTL1–H3K9me1 peptide binding. Potency, µM (series often up to 57.1 µM), for the others: at the top dose activity, negative = inhibition, most hits filed as inhibitors. actives 0.66% (n = 230,000). AID 485360; further: potency means the concentration at half of the fitted maximal effect; on the % scale 0 is the no-effect control and ±100 the full control effect; nearly all actives have a fitted effect of over 60% in size
#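 Displacement of a biotinylated histone H3(1-15) peptide monomethylated at Lys9 (75 nM) from L3MBTL1 (50 nM) was measured by AlphaScreen after a 30 min room-temperature compound incubation; cefsulodin titration served as intraplate control.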
# BAZ2B inh: inhibitors of human BAZ2B bromodomain; Q9UIF8; AlphaScreen BAZ2B-H3K14Ac peptide displacement; Potency, µM (titrated, usually from 114 µM), without a hit: at the top dose activity change, negative = inhibition, usual class: inhibitors; actives 4.4% (n = 360,000); further: potency means the concentration at half of the fitted maximal effect; on the % scale 0 is the no-effect control and ±100 the full control effect; nearly all actives have a fitted effect of over 60% in size
#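 AlphaScreen displacement of biotin-H3(5-23)K14Ac peptide (50 nM final) from BAZ2B (50 nM final) in PBS pH 7.4, 0.01% Tween-20; complex preformed 30 min RT, then compounds (top 110 uM) 30 min RT, beads 20 min dark.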
# Numbers without * were called inactive; ? = inconclusive; nt = no result given; ! = not confirmed by another sample; [ ] = dose if it differs, or a comment. Unless noted, the call rests on the fitted dose curve; in most records, active means well fitted inhibition curve with a large enough effect; inconclusive means small, poorly fitted or top-dose-only effect; inactive means no such curve, though single readings can be large or run the other way.
SMILES,PI5P4K alpha inh,HP1b chromo inh,G9a inh,JMJD2A Tudor inh,L3MBTL1 block,BAZ2B inh
CCOCCCNC1=C(Cl)C(=O)c2ccccc2C1=O,-93*,18µM*,nt,13µM*,?,40µM*
O=C(Nc1cccc(S(=O)(=O)Nc2ccccc2F)c1)c1ccc2ccccc2n1,?,?,2.8µM*,25µM*,2%,?
NSc1nc(N)c2nc(-c3ccccc3)c(-c3ccccc3)nc2n1,-53*,2%,6.3µM*,-31%,-21%,-24%
CCn1c(C(C)NC(=O)c2ccc(Cl)cc2)n[nH]c1=S (centres undefined),1,-9%,?,10µM*,nt,-18%
Cc1ccc(NC(=O)c2ccc(NC(=O)N3CCSc4ncccc43)cc2)cc1Cl,nt,23%,?,-12%,nt,-22%
COc1ccccc1C(=O)Nc1nnc(S(=O)(=O)N2CCC(C)CC2)s1,-4,59%,79µM*,-11%,nt,-4%[57.1 µM]
Cc1nnc(N2CCCC(C(=O)NCCc3ccccc3)C2)c2nn(-c3ccccc3)c(C)c12 (centres undefined),nt,11%,-5%[59 µM],-6%,nt,-13%
COc1ccc(SCC(Cc2ccccc2)N2CCN(CC(C)C)CCC2=O)cc1 (centres undefined),nt,181%,nt,136%,nt,nt
CCN(CC)c1ccc(NS(=O)(=O)c2ccc(-c3cnc(C4CC4)o3)cc2)c(C)c1,nt,?,?,18µM*,nt,14µM*
CCOC(=O)c1c(C)[nH]c(C)c1S(=O)(=O)N1CCC(C(=O)NCc2ccc(N(C)C)cc2)CC1,nt,8%,?,-16%,nt,-25%
CC(=O)Nc1ccc(S(=O)(=O)NCc2ccc3[nH]c(C)cc3c2)cc1,-9,-18%,-9%[59 µM],?,-1%,-34%
CC(C)Cn1[nH]c2c3c(ccc2c1=O)C(=O)c1ccccc1C3=O,-12,-22%,?,-30%,-24%,10µM*
CCN(CC)CCCNC(=O)c1ccc(N2CCCCC2)c(NS(=O)(=O)c2ccc(C)cc2)c1,3,40%,79µM*,-19%,nt,?
COc1cccc(CNc2ccc(F)c(Cl)c2)c1,nt,44%,50µM*,26%,nt,?
COC(=O)c1sccc1S(=O)(=O)N(CC(=O)NCc1ccc(C)cc1)c1ccccc1,nt,-18%,12%[59 µM],-16%,nt,-10%
C=CCN(CC=C)C(=S)NC(=O)/C=C/c1ccc(C)cc1,-6,33%,25%[59 µM],0%,-11%,0%
CCOC(=O)c1ccc(N2C(=O)c3n[nH]c(C)c3C2c2cccnc2)cc1 (centres undefined),3,29%,-9%,10%,0%,1%
C#CCOCCOCCOCCNc1nc(N2CCOCC2)nc(N2CCN(C(=O)[C@H](CC(N)=O)n3cc(C(N)[C@@H](C)CC)nn3)CC2)n1 (some centres undefined),0,25%,nt,-31%,5%,nt
COc1ccc(-c2nc3scc(CCNS(=O)(=O)c4ccc5c(c4)OCCO5)n3n2)cc1OC,nt,24%,-23%[59 µM],-9%,nt,-10%
CCn1c(SCC(N)=O)nc2sc3c(c2c1=O)CCCC3,5,38%,45µM*,-9%,nt,-6%
c1ccc2cc(OCCCn3ccnc3)ccc2c1,5,?,25µM*,4µM*,-1%,50µM*
COC(=O)c1ccc(N2NC(=O)/C(=C/c3cc(OC)c(OC)c(OC)c3)C2=O)cc1,-11,19%,-12%[2.33 µM],-10%,nt,-30%
O=C(NC1CC(=O)N(c2cccc(F)c2)C1)C1CC1 (centres undefined),nt,19%,8%[59 µM],-9%,nt,-1%
COc1ccc(N2Cc3cccc(C(=O)N4CCOCC4)c3C2=O)cc1,-4,29%,-3%,8%,nt,5%
COC(=O)Cn1c(C2CC(=O)N(c3c(C)cccc3C)C2)nc2ccccc21 (centres undefined),nt,30%,14µM*,-13%,nt,-3%
SMILES,PI5P4K alpha inh,HP1b chromo inh,G9a inh,JMJD2A Tudor inh,L3MBTL1 block,BAZ2B inh
CCOC(=O)c1sc(N/N=C/c2cccc(C)c2)nc1C,0,50%,23%[2.33 µM],4%,4%,7%
CCn1c(CNC(=O)c2ccccc2F)nnc1SCC(=O)NC1CCCCC1,-5,-1%,0%,-27%,-2%,-3%
COCCN=c1scc(-c2cc(OC)c(OC)c(OC)c2)n1/N=C/c1c(C)[nH]c2ccccc12,1,?,?,20µM*,?,11µM*
CCN1C(=O)c2cccc3c(N)ccc(c23)C1=O,0,58%,50µM*,3%,nt,3%
CCOC(=O)N1CCc2c(sc3c2c(=O)n(-c2ccc(Cl)cc2)c(=O)n3CC(=O)Nc2ccccc2)C1,nt,-8%,0%[59 µM],-13%,nt,-4%
COc1ccc(CCN(C)C/C=C/c2ccccc2)cc1OC,1,?,50µM*,28µM*,0%,?
Cc1cc(/C=N/NC(N)=S)c(C)n1-c1ccc(Br)cc1,-17,8%,0%[59 µM],-26%,nt,?
Cc1cc(=O)oc(C)c1C(=O)NCc1ccccn1,nt,19%,1.6µM*,2.5µM*,?,16µM*
C=CCn1c(N)c(C(=O)NCc2ccco2)sc1=S,nt,?,-20%[59 µM],-25%,2%,?
CCn1cc(C(=O)NCCCN(C)C)c(=O)c2cc(F)c(N3CCN(C)CC3)cc21,-6,30%,35µM*,-8%,-15%,2%
CN(C)S(=O)(=O)c1cccc(NC(=O)COC(=O)c2cccc(S(=O)(=O)N3CCc4ccccc4C3)c2)c1,-6,28%,1.6µM*,-21%,-4%,?
COC(=O)CN1C(=O)[C@H]2[C@@H](c3ccc(C)o3)N3C(=O)CN(Cc4ccccn4)C(=O)[C@@]3(C)[C@H]2C1=O,2,39%,nt,-13%,36%,18%
CC(=O)C(Sc1ccc2nnc(-c3ccc(C)cc3)n2n1)C(C)=O,0,22%,32µM*,?,-12%,-2%
COc1ccc(-c2cc3nc(CCl)[nH]c(=O)c3s2)cc1,?,25%[57 µM],50µM*,?,nt,-38%
CCNC(=S)NS(=O)(=O)c1ccc(C)cc1,-7,8%,32µM*,-34%,10%,-37%
CC(C(=O)NCc1cccc(Br)c1)n1ncn2cccc2c1=O (centres undefined),nt,4%,-45%[59 µM],-27%,nt,?
CCOC(=O)C1CCN(C(=O)C2CCN(C3=NS(=O)(=O)C(c4ccc(C)cc4)=C3CC)CC2)CC1,nt,53%,37%[59 µM],-23%,nt,33%
CCN1CCN(C(=O)Cn2ncc3c([nH]c4ccccc43)c2=O)CC1,2,26%,-8%,-2%,nt,-17%
FC(F)(F)Oc1ccc(Nc2nc(N3CCOCC3)nc(N3CCOCC3)n2)cc1,?,32%,nt,18µM*,nt,?
